CHO-K1 Ca antag = nonselective inhibitor or artifact in parental CHO-K1 cells | ATP-induced calcium, Fluo-8 fluorescence | inhibition, % at 3 µM | hit rate 0.6% among 360,000;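 active = inhibition above a per-plate cutoff, the plate's mean sample inhibition plus 3 SD, cut at about 24% in these data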;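 note: 0% = DMSO plus EC80 ATP and 100% = DMSO alone without ATP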
CHRM1 agonist = agonists of human M1 muscarinic receptor | activation, % at 3 µM | CHO-K1 hM1, Fluo-8 calcium fluorescence, agonist mode; 0% DMSO, 100% acetylcholine EC100 | P11229 | hit rate 0.33% among 360,000;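 active = activation above the run's mean compound activation plus 3 SD, cut at about 16% in these data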;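 note: peak over basal fluorescence ratio within a 140 s kinetic read after compound addition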
Target sequence (P11229 whole entry, looked up): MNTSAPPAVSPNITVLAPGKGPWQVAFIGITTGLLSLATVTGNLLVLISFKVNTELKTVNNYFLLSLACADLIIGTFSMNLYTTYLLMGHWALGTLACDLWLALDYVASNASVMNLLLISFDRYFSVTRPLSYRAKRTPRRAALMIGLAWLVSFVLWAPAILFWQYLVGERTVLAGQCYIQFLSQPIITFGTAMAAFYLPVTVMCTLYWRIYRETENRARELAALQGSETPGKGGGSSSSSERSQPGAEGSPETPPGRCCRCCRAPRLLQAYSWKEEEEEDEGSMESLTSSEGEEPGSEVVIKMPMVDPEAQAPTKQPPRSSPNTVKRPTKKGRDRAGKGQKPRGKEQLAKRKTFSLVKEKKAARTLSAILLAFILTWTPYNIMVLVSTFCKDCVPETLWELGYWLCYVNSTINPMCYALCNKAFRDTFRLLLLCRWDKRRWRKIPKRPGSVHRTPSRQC
M1 ag parental = M1 agonist counterscreen hit in parental CHO-K1 cells; Fluo-8 calcium fluorescence; scaled to maximal ATP response, vehicle zero; activation, % at 3 µM; hit rate 0.48% among 360,000; AID 602248; in the data active = activation above about 15%;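 note: untransfected CHO-K1 host cells lacking M1 receptor as counterscreen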
M1 PAM = potentiates human M1 receptor response to acetylcholine | hit rate 0.088% among 360,000 | CHO-K1 hM1, Fluo-8 calcium fluorescence, ACh EC20; 0% = ACh EC20, 100% = maximal ACh | activation, % at 3 µM | AID 588819; in the data active = activation above about 19%, passing the limit was not always enough
CHO-K1 Ca PAM = counter-screen for M1 PAMs: effect in parental CHO-K1 cells; ATP EC20, Fluo-8 calcium fluorescence; 0% at ATP EC20, 100% at ATP max; activation, % at 3 µM; hit rate 0.02% among 360,000; AID 602247;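 active = activation above the run cutoff, the mean activation of all test compounds plus 3 SD, cut at about 40% in these data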;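 note: peak over basal fluorescence ratio in a 140 s read after ATP addition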
M1 antag = human CHRM1 antagonism | P11229 | CHO-K1 hM1, Fluo-8 calcium fluorescence, ACh EC80 antagonist | inhibition, % at 3 µM | hit rate 1.3% among 360,000 | AID 588852;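 active = percent inhibition above its own plate's cutoff, namely the mean of that plate's compound wells plus 3 SD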;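 note: peak over basal fluorescence ratio during 140 s after agonist addition; 0% = ACh EC80 plus DMSO and 100% = DMSO alone without agonist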
* = called active by the depositor; · = not tested or not shown. This is a sample that favours compounds with a hit; in the whole collection about 2.3% have one here.

SMILES | CHO-K1 Ca antag | CHRM1 agonist | M1 ag parental | M1 PAM | CHO-K1 Ca PAM | M1 antag
CCOc1ccc(S(=O)(=O)N2CCN(C(=O)c3cc(C4CC4)nn3-c3ccccc3)CC2)cc1 | 65.7* | -6.9 | 0.1 | -25.8 | 8.9 | 68.8*
Clc1ccc(Cc2nc(-c3cccnc3)no2)cc1 | -17.7 | -2.2 | 0.7 | 10.1 | 10.9 | -8.8
Cc1ccc(N2C(=O)CSC2c2c(F)cccc2Cl)cc1 (stereo not drawn) | 6.3 | -7.5 | -0.3 | -26.0 | -1.2 | 98.5*
CCOc1cc(OCC)cc(C(=O)N2CCC[C@@H]2C(=O)N2CCC[C@@H]2C(=O)NCc2ccccc2Cl)c1 | 9.9 | · | 17.1* | · | -3.6 | ·
Cc1ccc(NC(=O)Cn2nc(-c3ccccc3Cl)ccc2=O)c(Br)c1 | -3.5 | -2.6 | -0.3 | 2.8 | -8.6 | -3.9
Cc1cc(-c2cn3ccccc3n2)c(C)n1-c1ccccc1 | -6.1 | -5.5 | 0.3 | -18.6 | -13.7 | 34.4*
CCc1ccc(NC(=O)CN2CCc3ccccc3C2)cc1 | 24.4* | -5.6 | -0.2 | 3.7 | -6.7 | 1.4
O=C(c1ccc(Br)cc1)c1sc(N2CCOCC2)nc1-c1ccccc1 | -8.6 | -3.5 | 0.7 | 1.0 | 4.4 | -3.7
CCCCn1c(-c2csc3c2CCC(C)C3)n[nH]c1=S (stereo not drawn) | -16.3 | -7.6 | 1.1 | -21.0 | 21.6 | 47.3*
C[C@@H]1CN(Cc2nnnn2CC(=O)NCCCn2cccn2)C[C@H](C)O1 | -0.5 | 3.2 | -0.4 | 14.9 | -2.1 | -16.3
O=C(CNS(=O)(=O)c1ccc(Cl)c(C(F)(F)F)c1)NC1CCCCC1 | -8.5 | -0.8 | 1.3 | 6.7 | 1.3 | -3.5
O=C(Nc1ccccn1)c1sc2cccc(F)c2c1Cl | -7.6 | -1.2 | 4.3 | -5.8 | -8.8 | 13.8
Cc1cccc(NC(=O)CSc2nc3ccccc3c3nc(CCc4c(C)n[nH]c4C)nn23)c1 | 20.4 | -1.1 | 4.6 | -13.5 | 6.8 | 50.7*
O=C(NCCSCc1ccccc1)c1ccc(C2SCC(=O)N2Cc2ccccc2)cc1 (stereo not drawn) | 2.0 | -8.3 | 1.4 | -34.2 | -8.4 | 59.7*
O=C(Nc1cccc(-c2nc3ncccc3o2)c1)c1cc2ccccc2o1 | 25.9* | -2.9 | 2.5 | -15.0 | -4.1 | 2.0
COc1cn(-c2ccccc2)nc1C(=O)NCc1ccc(C)cc1 | -7.3 | -4.6 | -0.9 | 8.2 | 15.7 | -15.7
C=CCOc1cccn2c(N(C=O)Cc3ccc(OC)cc3)c(CC)nc12 | 6.0 | -1.7 | 1.4 | 6.4 | -2.6 | -15.7
CCSC1=NSC2=NC(=O)/C(=C\c3coc4ccccc4c3=O)C(=N)N12 | 48.3* | 87.1* | 58.6* | -26.9 | -13.6 | 61.0*
Cc1ccc(NC(=O)c2sc3ncn(CC(=O)N4CCN(c5ccccn5)CC4)c(=O)c3c2C)cc1Cl | -11.8 | 0.9 | 5.4 | -22.6 | -4.9 | 63.1*
CC(C)(CNC(=O)c1cccc(S(=O)(=O)Nc2ccc(SC(F)F)cc2)c1)N1CCOCC1 | 9.4 | 0.8 | 0.7 | -15.0 | -16.5 | 34.9*
O=C(COC(=O)c1ccc(Br)o1)Nc1ccc2c(c1)OCCO2 | -11.8 | -0.3 | 0.3 | 27.5* | 4.0 | -20.4
CC(C)=N/N=C(/c1ccc([N+](=O)[O-])cc1)C12CN3CN(CN(C3)C1)C2 | -3.1 | 49.8* | 0.7 | -26.0 | 19.7 | 19.8
Cc1ccccc1OCCOC(=O)c1ccc(S(=O)(=O)N2CCCC2)cc1 | -7.8 | -2.6 | 0.1 | 4.2 | 11.9 | -5.1
CN(Cc1ccc(C#CCCO)cc1)CC1CCCN(CCc2ccc(Cl)cc2)C1 (stereo not drawn) | -9.0 | -7.2 | 3.2 | -27.2 | 19.6 | 40.3*
CC1(c2ccccc2Cl)NC(=O)N(CC(=O)NCc2ccc3c(c2)OCO3)C1=O (stereo not drawn) | -13.9 | 2.0 | 3.3 | 29.0* | 2.7 | -17.4
SMILES | CHO-K1 Ca antag | CHRM1 agonist | M1 ag parental | M1 PAM | CHO-K1 Ca PAM | M1 antag
O=C(Nc1ccccc1)Nc1ccc(F)c([N+](=O)[O-])c1 | 21.7 | 2.0 | 15.4* | -12.6 | -2.2 | 10.8
O=C(OCc1ccccc1)N1Cc2ccnnc2CC1c1ccccc1Br (stereo not drawn) | 32.5* | -4.7 | 0.3 | -1.2 | 0.1 | 8.7
COc1ccc(NS(=O)(=O)c2cccc(C(=O)NCCCN3CCOCC3)c2)cc1 | -7.5 | 0.8 | 0.8 | 0.7 | 21.4 | -4.7
Cc1ccc(C2NC(=O)c3ccccc3O2)cc1 (stereo not drawn) | -4.1 | 2.4 | 18.8* | 11.6 | 20.7 | -11.1
CCCC(C)(C)C(=O)N1CCC1(C)C(=O)NS(=O)(=O)c1ccccc1Cl (stereo not drawn) | -11.3 | -1.8 | 0.4 | 1.3 | 3.2 | -11.2
CC1CN(C(=O)COc2ccc3c(-c4ccccc4)cc(=O)oc3c2)CC(C)O1 (stereo not drawn) | -9.7 | -2.1 | 0.8 | -14.1 | -11.4 | 29.4*
CN(C)C/C=C/C(O)(c1ccccc1)c1ccccc1 | -4.1 | -7.1 | 0.9 | -26.3 | 18.6 | 96.5*
Cn1c(=O)n(-c2cccc(Cl)c2)c(=O)c2c3c(sc21)COC(C)(C)C3 | 29.7* | 0.8 | -0.6 | 11.2 | -7.1 | -6.8
N#CC1=C(N)OC2=C(CC/C2=C\c2ccccc2Cl)C1c1ccccc1Cl (stereo not drawn) | -0.3 | -3.1 | 2.0 | -1.6 | -10.3 | 7.3
CCN(Cc1ccc(OC)c(COC)c1)CC1CCCN(CCc2cccc(F)c2)C1 (stereo not drawn) | -10.5 | -9.4 | 0.1 | -10.1 | 14.3 | 4.1
Cc1ccc(C)c(OCCn2cc(C(=O)O)c3ccccc32)c1 | -7.2 | -0.7 | 5.1 | -5.5 | 13.8 | 0.2
CCOc1ccccc1NC(=O)C1CCCN(S(=O)(=O)c2ccc3c(c2)C(C)(C)C(=O)N3C)C1 (stereo not drawn) | 4.3 | -5.9 | 1.4 | 3.0 | 6.8 | -5.5
OCCN(CC#CC(O)(c1ccccc1)c1cccc(F)c1)CCO (stereo not drawn) | -19.2 | -8.4 | 0.1 | 9.7 | 20.1 | -16.4
Cc1ccc(CN/C=C/C(=O)c2ccc(Br)cc2)cc1 | -26.3 | -4.6 | 1.6 | 4.0 | 30.1 | -13.3
CC(NC(=O)COC(=O)c1cc(Cl)nc(Cl)c1)c1ccccc1 (stereo not drawn) | -9.4 | 5.0 | 22.7* | 10.8 | 12.6 | -9.5
CCOC(=O)Cn1c(COc2ccccc2OC)[n+](C)c2ccccc21 | 0.6 | -8.9 | -0.3 | -3.1 | -6.9 | 5.5

Compound activity deposited in PubChem by The Scripps Research Institute Molecular Screening Center.
